Results from the supplement of paper PMC6555819.

System: VDR:RXRa (NR concentration 270 nM, RXRa partner concentration 90 nM)
Test: PBM binding z-score (relative to random genomic background probes); higher = stronger binding; sequences stand for … in GC…GCGATTGACAGCGTAGAATGAAGG
Procedure: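 Protein-binding microarray (Agilent 4x180K custom design, double-stranded 60-nt probes: 5' GC cap, 34-nt variable region, 24-nt constant primer region; full probe sequence given). Purified or IVT nuclear receptor:RXRα heterodimers (3:1 NR:RXRα, mostly 270:90 nM) or homodimers were incubated for 1 h in PBS with 2% milk and no ligand, then detected with Alexa488 antibodies. Fluorescence from o1-orientation probes (~5 replicates averaged) was converted to z-scores against 500 random hg19 background probes. Variable regions are seed direct-repeat (DR0–DR5) sites, all their single-nucleotide variants and half-site ablations.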

Sequence | PBM binding z-score
GCTGCTAGGTCAGGTTGGTCCGCTAACGGGTACG | 0.681
TCTAGTTGGTCAAAGGTCAGACACTCGAAATGCG | 4.09
CATACTGGGTCAGCTAGGCCAGAGTAGGGACGGC | 1.19
CAAACTAGGTCTAGAGGTCAAAGTCCGCTTCCCG | 4.93
CGTTAAAGTTCAAGGTAACGTAACAGAAAGCAGC | 3.02
AGCACGAGGGCACGCTGAGTTGATAGCAGAGTAG | 2.17
TCTAGTTGGTCACGGAGGTGACACACGACGGGTA | 1.59
CCTTACGGGTCAATGTTATAGCACGGGTGGTACG | 2.57
GCTGCTAGCTCAACTGATGGTCAGCTAAAGCTCG | -0.797
ATATGTAGGTTAGCTTGGGTCATTCAGACTAGGC | 2.64
CCTAGCAGGCTAATCTGGGTCACTCAAGGCTTGA | 0.385
GGAGCGAGGGCATTCGAGTTGATAGCATGGCGAT | 3.31
GCAGACAGGTGAAACGCAGGTAACTCACGGTGGC | -0.56
AGAACGAGGGCAATGAGTTGATAGCCCGGGTGGC | 4.73
GCTAGTTGTTCAGTAAAAGGTCACACACCGGTCG | 3.93
TTACCAAGGTGAGGTGAGGTCGTTGATCCAACTC | 4.3
GCTAGTAGGCCATTTGGGTCACTCAATGACGGGC | 0.995
CCTAGCAGGCCAGAGTCACTCAAGCATTTCGCTT | -0.665
CCTAGTTGGTCAAGGACACACACGCTATAGGTAC | 0.744
CCTCGTAGGACAACAGGAGGTCAGAGCTGCCAGA | 1.64

Sequence | PBM binding z-score
TCTATTAGTTGGAGGGCAACCGACGAGTCCGTTT | 1.27
CCTGCTAGGTCAATGGTCAGCAAAAGCAGCTCGC | 0.941
GCTTGTAGATCAAGGTTCAGAAAGACTAAGCTAA | 0.919
TCAAGTAGGTTAGTCGGGGCATTCAGCCAACATA | 2.43
GATACAGGGTCACGGCCAGAGTACGCGTATTGAT | 5.4
GATACAGGGTCAGCTAGAGGCCAGCGTATGGAAA | 3
CGTCCAAGGTCAGAGAGGTCAGAGAATGCCGAGT | 7.59
TCGAGTAGGTTAGTAGGGGCATTCAGCCAACATA | 3.1
CCTATTGGGCCACGAAAGGTCATTGATTCAGTGA | 4.16
ATATGTAGGTTAAGGGTGATTCAGGTTGGTTCGC | 1.68
ACTGACAGGTGATGAAGGTAACTCAGGCTATCAT | 0.103
TCAGACAGGTGAAGGTAACTGAGGTACGCAGTCG | 0.737
AGCTCTAGGTAAAGATAGTTCAGTGAATGCAAAT | 0.921
ACTTACGGGTCAACGAGGCTATAGCACGCGTATA | 6.74
TCTCGTAGGACACGAAAGGTCAGAGCTCGACATC | 3.09
CCTACTGGGCCAAGGTCAGTGATCAGTCAAAGCA | 0.692
TCATAAAGGTAAAAGGTGAAAGTCGGTGTGGTAA | 1.89
TCTAGTTGGTAACGGAGGTCACACACGACGGGTA | 3.8
CGTCCAAGGTCAGAGAGGTCAGGGAATGCCGAGT | 7.31
TCTTGTCGATCAAAGGTTAAGAAAGCCGAAGCCT | 1.27
